Compound activity from PubChem BioAssay.
This is a sample that favours compounds with a hit; in the whole collection about 3% have one here.
TRPM1 prom inh: MITF TRPM1 promoter inhibition in SK-MEL-5 cells. SK-MEL-5 TRPM1 promoter luciferase, 24 h. AID 488899. 330,000 tested, 0.83% active. inhibition, % at 12.5 µM;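 active = mean inhibition across replicates of 60% or more, whatever share of single replicates reaches that level; inconclusive = some that reach 60%, reason not given; inactive = mean inhibition across replicates below 60%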
LGR2 antag: blocks bursicon-induced cAMP signaling via Drosophila LGR2; HEK293 LGR2, CRE-luciferase, bursicon-stimulated, 4 h; inhibition, % at 9.99 µM; 380,000 tested, 0.35% active;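 active = drop in luminescence signal, shown as inhibition above about 50% in the replicate tests, limit read from the data, passing the limit was not always enough; inconclusive = probably only some replicates passing the limit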;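 also: agonist challenge used bursicon conditioned medium at about half maximal strength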
TWEAK-Fn14 inh: inhibitors of TWEAK-Fn14 interaction signaling | TWEAK-stimulated Fn14 reporter cells, luciferase luminescence, 8 h | inhibition, % at 10 µM | 360,000 tested, 2% active | AID 1159606; in the data active = inhibition above about 50%
TROY NFkB inh: blocks TROY-dependent signaling in reporter cells; Q293 LMP1-TROYcd NF-kB luciferase reporter, 4 h; inhibition, % at 10 µM; 360,000 tested, 0.98% active; AID 1347056;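 active = compounds whose plate-normalised and pattern-corrected inhibition of the luciferase reporter signal at the single screening dose is 50% or more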
EBV LMP1 NFkB: inhibitors of Epstein-Barr LMP1-induced NF-kappaB reporter; 350,000 tested, 0.69% active; LMP1-induced NF-kappaB luciferase reporter cells, luminescence; inhibition, % at 12.5 µM; in the data active = inhibition above about 41%; inconclusive = no clear call, values can overlap the other calls;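 also: 0% = neutral control wells and 100% = reference inhibitor control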
MITF TRPM1 HTS: activators of MITF-driven TRPM1 promoter activity in SK-MEL-5 cells; activation, % at 12.5 µM; SK-MEL-5 TRPM1-promoter luciferase, 24 h; % of positive control, neutral wells = 0; 300,000 tested, 0.75% active; AID 588334;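 active = mean activation of at least 80% with every replicate also reaching 80%; inconclusive = mean reaches 80% but some replicate falls short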;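 also: 0% = neutral control wells and 100% = parthenolide positive control wells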
Numbers without * were called inactive; u = inconclusive; x = no result given; ! = not confirmed by another sample.

SMILES	TRPM1 prom inh	LGR2 antag	TWEAK-Fn14 inh	TROY NFkB inh	EBV LMP1 NFkB	MITF TRPM1 HTS
CC(=O)Nc1sc2c(c1-c1nc3ccccc3s1)CN(C(C)C)CC2	64*	102*	1	12	-3	-62
CCOC(=O)c1cnc(SCC(C)C)nc1N	-111	x	1	-64	-37	109*
O=c1[nH]c2ccc(Cl)cc2c(-c2ccccc2)c1SC(=S)N1CCOCC1	5	x	31	20	4	-4
COc1ccc(N2C(=O)c3ccccc3NC2(C)C)cc1	-53	-8	-12	-66	42*	47
COc1cc(NC(=O)c2ccc([N+](=O)[O-])o2)ccc1NC(=O)c1cccs1	87*	18	2	-8	-73	-88
COc1cc2nc(NC(=O)c3ccc(F)cc3Cl)sc(=O)c2cc1OC	-28	x	64*	-4	3	29
C[C@H](CO)N1C[C@H](C)[C@@H](CN(C)Cc2ccncc2)Oc2ccc(NC(=O)NC3CCCCC3)cc2CC1=O	x	9	x	x	x	x
CN(C)C(=O)C[C@@H]1C[C@H]2c3cc(NC(=O)CC4CC4)ccc3O[C@H]2[C@H](CO)O1	x	4	x	x	x	x
O=C(C1CC1)N1C[C@@H]2[C@H](c3ccccc31)[C@H](CO)N2C(=O)c1cccc(F)c1	x	5	x	x	x	x
COc1ccc(S(=O)(=O)N2CCCCN3[C@H](CO)[C@H](c4ccc(-c5cccnc5)cc4)[C@@H]3C2)cc1	x	58*	x	x	x	x
CCCOc1ccc(NC(=O)CC2C(=O)N(CC)C(=S)N2CCCN2CCN(Cc3ccccc3)CC2)cc1 (centres undefined)	73*	14	20	2	-41	-73
Cc1ccc(C)c(N2CCN(C(=O)c3cc4c(C)nc5ccccc5c4o3)CC2)c1	10	22	23	52*	9	-10
C[C@H](CO)N1C[C@H](C)[C@@H](CN(C)S(C)(=O)=O)Oc2ccc(NS(=O)(=O)c3cccs3)cc2C1=O	x	4	x	x	x	x
O=C(c1cccs1)N1CCN(C(=O)c2cccs2)C1=S	23	u	70*	29	2	-16
CCn1c(NCc2ccc(N(C)C)cc2)nc2ccccc21	-13	x	-3	-22	-4	13
O=C(Nc1cnc2ccccn2c1=O)c1ccc(Cl)cc1Cl	33	71*	82*	73*	44*	-32
Cc1ccc(S(=O)(=O)Nc2ccccc2C(=O)Nc2nc(-c3ccc(F)cc3)cs2)cc1	44	33	93*	75*	21	-43
O=C(Nc1cccnc1)c1cc(-c2ccc(Cl)cc2)on1	-124	-61	11	-39	-3	129*
CO[C@@H]1CN(C)C(=O)c2ccc(NC(=O)C3CCOCC3)cc2OC[C@@H](C)N(Cc2nccs2)C[C@@H]1C	x	11	x	x	x	x
COc1ccccc1NC(=O)N(C)C[C@H]1Oc2ncc(C#CC(C)C)cc2C(=O)N([C@@H](C)CO)C[C@@H]1C	x	-2	x	x	x	x
O=C(/C=C/c1ccccc1)CC(O)(c1ccccc1)C(F)(F)F (centres undefined)	31	x	88*	64*	-6	-30
C[C@@H]1CCCCO[C@@H](CN(C)S(C)(=O)=O)[C@H](C)CN([C@@H](C)CO)C(=O)c2cc(NS(=O)(=O)c3cn(C)cn3)ccc2O1	x	-4	x	x	x	x
CC(=O)N1CC[C@@H]2[C@H]1c1cc(-c3cccc(F)c3)ccc1N(C)[C@@H]2CO	x	19	x	x	x	x
N/C(=N\OC(=O)c1ccc(Cl)cc1[N+](=O)[O-])c1ccccn1	-58	-3	-39	-2	-37	49
O=C(/C(=C(\O)c1ccccc1)c1nc2ccccc2[nH]1)c1ccccc1	-28	7	-8	-25	-1	24
SMILES	TRPM1 prom inh	LGR2 antag	TWEAK-Fn14 inh	TROY NFkB inh	EBV LMP1 NFkB	MITF TRPM1 HTS
CNC(=O)C[C@H]1CC[C@H]2[C@@H](COc3ccc(NC(=O)c4ccc(C#N)cc4)cc3C(=O)N2C)O1	x	15	x	x	x	x
CSc1nc2ccc(NC(=O)c3ccco3)cc2s1	-76	-66	-28	-79	-37	88*
Cc1cn(-c2cc(C(=O)Nc3ccc(C)c(NC(=O)C(=O)c4c[nH]c5ccccc45)c3)cc(C(F)(F)F)c2)cn1	12	6	52*!	13	-1	-13
C[C@@H]1CN([C@H](C)CO)S(=O)(=O)c2ccc(C#CC(C)(C)O)cc2O[C@@H]1CN(C)C(=O)C1CCCCC1	x	5	x	x	x	x
Clc1ccc(-c2csc(Nc3ccccc3)[n+]2Cc2ccco2)c(Cl)c1	-83	-48	23	18	-26	89*
Cc1cc2c(=O)n(Cc3ccco3)c(SCC(=O)c3ccc(Cl)s3)nc2s1	2	x	54*	11	9	-4
Cc1nn(-c2ccc(Cl)cc2Cl)c(=O)c2ccccc12	2	22	-6	-6	7	-2
CCC(=O)N(C)C[C@@H]1Oc2cc(-c3ccccc3C)ccc2S(=O)(=O)N([C@@H](C)CO)C[C@@H]1C	x	6	x	x	x	x
O=C(Oc1c(-c2ccccc2)c(=O)n2c3c(cccc13)CC2)c1ccc(Cl)cc1	4	-1	9	53*	-3	x
COc1ccc(-c2csc(NC(=O)c3ccc(OCC(=O)N4CCOCC4)c(OC)c3)n2)cc1	15	92*	46	37	-2	-16
Cc1cc(C)nc(Sc2ncnc3c2oc2ccccc23)n1	-7	x	56*	-31	9	7
COc1ccc2c(c1OC)C(=O)N(c1cccc(C(F)(F)F)c1)C2	-113	x	-44	-50	-13	121*
COc1ccc(S(=O)(=O)NC(C)C(=O)Nc2ccc3c(c2)OCCO3)cc1OC (centres undefined)	-8	9	75*	8	-8	10
N#Cc1c(N)n(C2OC(CO)C(O)C2O)c2ncnc(N)c12 (centres undefined)	71*	91*	101*	62*	66*	-70
O=[N+]([O-])c1ccc2nc(-c3ccc(Cl)cc3)n(OCc3ccccc3)c2c1	-55	x	35	56*	-43	x
CCOC(=O)C1CCN(C(=O)/C=C/c2ccccc2OC)CC1	14	x	59*	-9	-17	-15
Cc1cc(OCC(=O)OCC(=O)c2c(N)n(C)c(=O)n(C)c2=O)ccc1Cl	5	1	86*	15	3	-9
Cc1ccc(-c2nc(C=Nc3ccccc3)c(O)o2)cc1	-42	-24	-33	-32	-24	43
COc1ccc2c3c(n(C)c2c1)[C@@H](CO)N(Cc1cccnc1)CC31CN(C(=O)c2cccnc2)C1	x	-13	x	x	x	x
COc1ccc(/C=C/C(=O)O/N=C(\N)c2ccccn2)cc1OC	-79	-61	12	-12	-17	81*
Cc1nc2ccc(NC(=O)CSc3ccccc3)cc2s1	-95	-99	4	-68	-49	98*
COc1ccc(Sc2ccc(NC(=O)c3ccccc3Cl)cc2C#N)cc1	6	x	15	1	-5	-4
CC(=O)N1CCN(c2nnc(-c3ccc(C)cc3)c3ccccc23)CC1	17	1	1	52*	-9	-13
CCC(=O)Nc1ccc2c(c1)OC[C@H](C)N(C(=O)c1cnccn1)C[C@H](C)[C@H](OC)CN(C)C2=O	x	2	x	x	x	x
